# According to the supplement of paper PMC10849652:
# About 7,900 targets were measured; listed, in parts, are those with a hit and a random draw of the rest. About 0.6% of all pairs of compound and target were hits. A number with no mark means an inactive call.
# How the values were obtained:
# Assay in all cases: log2 fold change, soluble protein after heating vs DMSO (PISA); higher = thermal stabilisation; K562 cells, 10 uM, 30 min; active = over 0.2 and 3.5 SD of the protein, either way, in both replicates (recomputed)
# [1] = compound: CN1CCN(CCOc2cc(OC3CCOCC3)c3c(Nc4c(Cl)ccc5c4OCO5)ncnc3c2)CC1 [saracatinib]
# How it was run: (§1)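 K562 cells at 2×10^6 cells/mL were given 10 μM compound for 30 min. Aliquots then went through 3 min of heating across 48°C-58°C, were pooled, and were extracted in PBS with 0.5% NP-40 at 4°C, and the supernatant after 21,000xg for 90 min was quantified by TMTpro 16plex LC-MS/MS with channel sums equalised. Thermal stability relative to control samples, from duplicates, is given as log2 fold change.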
# [2] = compound: CN1CCN(c2nc(C3=C(c4c[nH]c5ccccc45)C(=O)NC3=O)c3ccccc3n2)CC1 [sotrastaurin]
# How it was run: as §1
# [3] = compound: CN1CC[C@H](c2c(O)cc(O)c3c(=O)cc(-c4ccccc4Cl)oc23)[C@H](O)C1 [alvocidib]
# How it was run: as §1
# [4] = compound: CN1CCc2c(c3ccccc3n2Cc2ccc(C(=O)NO)cc2)C1 [Tubastatin A]
# How it was run: as §1
# [5] = compound: CNC(=O)C1=CC=CC=C1NC2=NC(=NC=C2Cl)NC3=C(C=C(C=C3)N4CCOCC4)OC
# How it was run: as §1
# [6] = compound: CNC(=O)c1ccc(Nc2ncc(C(F)(F)F)c(NCc3nccnc3N(C)S(C)(=O)=O)n2)cc1 [defactinib]
# How it was run: as §1
# [7] = compound: CNCc1ccc(-c2[nH]c3cc(F)cc4c3c2CCNC4=O)cc1 [rucaparib]
# How it was run: as §1
# [8] = compound: CNc1nc(-c2ccc3c(N)n[nH]c3c2)cc(N2C[C@@H](C(=O)NC3CCCCC3)CC[C@H]2C)n1
# How it was run: as §1
# [9] = compound: COC(=O)N[C@@H](C)CNc1nccc(-c2cn(C(C)C)nc2-c2cc(Cl)cc(NS(C)(=O)=O)c2F)n1 [encorafenib]
# How it was run: as §1
# [10] = compound: COC(=O)[C@H](CCSC)NC(=O)C1=C(C=C(C=C1)NC[C@H](CS)N)C2=CC=CC=C2
# How it was run: as §1
# [11] = compound: COC1=CC=C(C=C1)CN2C=CC3=C2C=C(C=C3)C(=O)NO
# How it was run: as §1
# [12] = compound: CON(C)C(=O)N1N=C(c2cc(F)ccc2F)S[C@@]1(CCCN)c1ccccc1 [filanesib]
# How it was run: as §1
# [13] = compound: CO[C@H]1C[C@@H]2CC[C@@H](C)[C@@](O)(O2)C(=O)C(=O)N2CCCC[C@H]2C(=O)O[C@H]([C@H](C)C[C@@H]2CC[C@H](n3cnnn3)[C@H](OC)C2)CC(=O)[C@H](C)/C=C(\C)[C@@H](O)[C@@H](OC)C(=O)[C@H](C)C[C@H](C)/C=C/C=C/C=C/1C [zotarolimus]
# How it was run: as §1
# [14] = compound: COc1cc(C(=O)O)ccc1NC(=O)[C@@H]1N[C@@H](CC(C)(C)C)[C@](C#N)(c2ccc(Cl)cc2F)[C@H]1c1cccc(Cl)c1F [idasanutlin]
# How it was run: as §1
# [15] = compound: COc1cc(Nc2ncc3c(n2)-c2ccc(Cl)cc2C(c2c(F)cccc2OC)=NC3)ccc1C(=O)O [alisertib]
# How it was run: as §1
# [16] = compound: COc1cc2nc(-c3cc(F)ccc3O)nc(N[C@@H]3CNC[C@H]3C(C)(C)O)c2cc1OC
# How it was run: as §1
# [17] = compound: COc1cc2ncnc(Nc3ccc(F)c(Cl)c3)c2cc1OCCCN1CCOCC1 [gefitinib]
# How it was run: as §1
# [18] = compound: COc1cccc2cc(-c3nc([C@H]4CC[C@H](C(=O)O)CC4)n4ncnc(N)c34)[nH]c12
# How it was run: as §1
# [19] = compound: CS(=O)(=O)CCNCc1ccc(-c2ccc3ncnc(Nc4ccc(OCc5cccc(F)c5)c(Cl)c4)c3c2)o1 [lapatinib]
# How it was run: as §1
# [20] = compound: CS(=O)(=O)N1CCN(Cc2cc3nc(-c4cccc5[nH]ncc45)nc(N4CCOCC4)c3s2)CC1 [pictilisib]
# How it was run: as §1
# UniProt Q5T8P6, sequence (Q5T8P6 whole entry, looked up): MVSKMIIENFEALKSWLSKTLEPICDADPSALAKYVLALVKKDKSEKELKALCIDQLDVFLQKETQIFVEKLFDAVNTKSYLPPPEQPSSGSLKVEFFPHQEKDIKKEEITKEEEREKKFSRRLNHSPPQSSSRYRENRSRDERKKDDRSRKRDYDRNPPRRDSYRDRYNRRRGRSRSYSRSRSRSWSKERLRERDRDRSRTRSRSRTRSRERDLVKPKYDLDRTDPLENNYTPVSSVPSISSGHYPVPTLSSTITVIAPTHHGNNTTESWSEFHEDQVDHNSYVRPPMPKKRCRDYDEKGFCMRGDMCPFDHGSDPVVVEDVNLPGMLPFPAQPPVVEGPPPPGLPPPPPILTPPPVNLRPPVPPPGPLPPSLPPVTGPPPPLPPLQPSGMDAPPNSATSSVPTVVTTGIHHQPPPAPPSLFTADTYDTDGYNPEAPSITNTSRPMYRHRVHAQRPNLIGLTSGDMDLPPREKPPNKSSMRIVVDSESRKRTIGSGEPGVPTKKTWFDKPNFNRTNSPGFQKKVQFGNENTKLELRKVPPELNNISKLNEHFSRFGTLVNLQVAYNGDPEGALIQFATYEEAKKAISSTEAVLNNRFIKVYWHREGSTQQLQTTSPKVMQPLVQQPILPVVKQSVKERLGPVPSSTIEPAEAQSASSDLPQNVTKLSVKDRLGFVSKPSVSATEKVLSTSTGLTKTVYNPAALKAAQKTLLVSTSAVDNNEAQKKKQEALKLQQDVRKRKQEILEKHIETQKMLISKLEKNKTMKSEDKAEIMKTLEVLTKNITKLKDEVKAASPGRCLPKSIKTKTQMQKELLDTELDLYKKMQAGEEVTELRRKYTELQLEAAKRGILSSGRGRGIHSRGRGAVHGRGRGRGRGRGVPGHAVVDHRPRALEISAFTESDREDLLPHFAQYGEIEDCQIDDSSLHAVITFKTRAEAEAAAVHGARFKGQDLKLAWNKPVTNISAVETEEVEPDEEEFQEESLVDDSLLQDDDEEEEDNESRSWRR
# UniProt Q96DX4, sequence (Q96DX4 whole entry, looked up): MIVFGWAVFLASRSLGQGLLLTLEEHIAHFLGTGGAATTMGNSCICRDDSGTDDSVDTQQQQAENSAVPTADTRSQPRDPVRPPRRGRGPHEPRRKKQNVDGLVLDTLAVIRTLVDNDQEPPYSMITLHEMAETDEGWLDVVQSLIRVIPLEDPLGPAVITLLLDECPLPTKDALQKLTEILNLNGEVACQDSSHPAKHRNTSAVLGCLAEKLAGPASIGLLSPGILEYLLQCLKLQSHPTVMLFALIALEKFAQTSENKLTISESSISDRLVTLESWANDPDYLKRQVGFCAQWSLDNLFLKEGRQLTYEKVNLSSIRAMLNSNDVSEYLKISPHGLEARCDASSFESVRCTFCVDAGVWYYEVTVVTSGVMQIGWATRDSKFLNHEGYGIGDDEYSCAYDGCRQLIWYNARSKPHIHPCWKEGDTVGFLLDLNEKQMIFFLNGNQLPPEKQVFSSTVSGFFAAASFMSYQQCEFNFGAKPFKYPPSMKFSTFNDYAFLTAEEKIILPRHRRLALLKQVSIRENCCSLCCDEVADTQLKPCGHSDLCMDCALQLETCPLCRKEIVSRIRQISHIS
# UniProt P51148, sequence (P51148 whole entry, looked up): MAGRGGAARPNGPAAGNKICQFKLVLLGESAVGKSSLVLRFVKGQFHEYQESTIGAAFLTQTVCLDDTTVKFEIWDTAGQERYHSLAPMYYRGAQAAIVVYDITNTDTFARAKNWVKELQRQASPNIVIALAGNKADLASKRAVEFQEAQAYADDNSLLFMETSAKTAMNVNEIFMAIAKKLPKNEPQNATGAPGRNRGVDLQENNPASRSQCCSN
# UniProt Q92696, sequence (Q92696 whole entry, looked up): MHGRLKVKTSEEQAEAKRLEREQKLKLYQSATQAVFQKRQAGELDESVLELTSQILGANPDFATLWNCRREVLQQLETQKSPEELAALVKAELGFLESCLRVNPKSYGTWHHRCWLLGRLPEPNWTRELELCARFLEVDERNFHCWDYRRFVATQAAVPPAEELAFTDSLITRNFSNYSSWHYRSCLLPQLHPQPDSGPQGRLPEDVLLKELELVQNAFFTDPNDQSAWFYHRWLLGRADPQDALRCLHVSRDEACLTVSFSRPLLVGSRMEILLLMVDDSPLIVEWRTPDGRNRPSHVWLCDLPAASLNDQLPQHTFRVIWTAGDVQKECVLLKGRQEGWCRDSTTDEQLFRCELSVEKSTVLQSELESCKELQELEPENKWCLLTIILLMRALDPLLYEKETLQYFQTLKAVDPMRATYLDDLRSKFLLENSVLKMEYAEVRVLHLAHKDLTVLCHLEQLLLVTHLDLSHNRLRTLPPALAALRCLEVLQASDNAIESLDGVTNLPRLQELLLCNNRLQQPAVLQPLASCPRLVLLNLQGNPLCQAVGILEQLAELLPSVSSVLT
# UniProt Q04864, sequence (Q04864 whole entry, looked up): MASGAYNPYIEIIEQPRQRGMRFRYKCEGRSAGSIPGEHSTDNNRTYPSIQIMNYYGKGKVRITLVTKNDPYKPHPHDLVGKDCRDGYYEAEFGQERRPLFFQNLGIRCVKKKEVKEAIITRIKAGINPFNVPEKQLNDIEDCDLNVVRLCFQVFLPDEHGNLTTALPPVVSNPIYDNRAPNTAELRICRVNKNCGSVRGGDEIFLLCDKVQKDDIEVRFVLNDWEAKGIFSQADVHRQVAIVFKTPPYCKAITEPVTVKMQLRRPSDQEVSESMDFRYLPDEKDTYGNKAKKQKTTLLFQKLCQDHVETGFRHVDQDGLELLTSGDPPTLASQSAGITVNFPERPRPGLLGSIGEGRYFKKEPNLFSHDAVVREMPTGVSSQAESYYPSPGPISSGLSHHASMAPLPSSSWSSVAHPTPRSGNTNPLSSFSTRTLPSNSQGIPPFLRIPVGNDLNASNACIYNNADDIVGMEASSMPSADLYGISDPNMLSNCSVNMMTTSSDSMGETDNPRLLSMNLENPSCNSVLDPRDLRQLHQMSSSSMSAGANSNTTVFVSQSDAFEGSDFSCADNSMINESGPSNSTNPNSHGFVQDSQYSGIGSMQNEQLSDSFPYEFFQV
# UniProt O00767, sequence (O00767 whole entry, looked up): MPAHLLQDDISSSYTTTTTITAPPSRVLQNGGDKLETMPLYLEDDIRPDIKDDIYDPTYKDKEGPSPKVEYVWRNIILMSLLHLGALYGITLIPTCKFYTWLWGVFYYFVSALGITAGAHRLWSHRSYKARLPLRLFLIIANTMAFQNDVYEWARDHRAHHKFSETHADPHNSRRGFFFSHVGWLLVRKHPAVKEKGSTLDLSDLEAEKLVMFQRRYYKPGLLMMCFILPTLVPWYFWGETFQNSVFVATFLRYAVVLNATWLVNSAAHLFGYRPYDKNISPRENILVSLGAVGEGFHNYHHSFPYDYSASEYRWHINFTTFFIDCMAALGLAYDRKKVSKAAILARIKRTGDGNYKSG
# UniProt P35244, sequence (P35244 whole entry, looked up): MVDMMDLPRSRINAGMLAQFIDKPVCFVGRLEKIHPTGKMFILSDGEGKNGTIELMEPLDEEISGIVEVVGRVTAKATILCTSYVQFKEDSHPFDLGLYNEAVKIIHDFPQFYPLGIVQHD
# UniProt Q9Y6Y8, sequence (Q9Y6Y8 whole entry, looked up): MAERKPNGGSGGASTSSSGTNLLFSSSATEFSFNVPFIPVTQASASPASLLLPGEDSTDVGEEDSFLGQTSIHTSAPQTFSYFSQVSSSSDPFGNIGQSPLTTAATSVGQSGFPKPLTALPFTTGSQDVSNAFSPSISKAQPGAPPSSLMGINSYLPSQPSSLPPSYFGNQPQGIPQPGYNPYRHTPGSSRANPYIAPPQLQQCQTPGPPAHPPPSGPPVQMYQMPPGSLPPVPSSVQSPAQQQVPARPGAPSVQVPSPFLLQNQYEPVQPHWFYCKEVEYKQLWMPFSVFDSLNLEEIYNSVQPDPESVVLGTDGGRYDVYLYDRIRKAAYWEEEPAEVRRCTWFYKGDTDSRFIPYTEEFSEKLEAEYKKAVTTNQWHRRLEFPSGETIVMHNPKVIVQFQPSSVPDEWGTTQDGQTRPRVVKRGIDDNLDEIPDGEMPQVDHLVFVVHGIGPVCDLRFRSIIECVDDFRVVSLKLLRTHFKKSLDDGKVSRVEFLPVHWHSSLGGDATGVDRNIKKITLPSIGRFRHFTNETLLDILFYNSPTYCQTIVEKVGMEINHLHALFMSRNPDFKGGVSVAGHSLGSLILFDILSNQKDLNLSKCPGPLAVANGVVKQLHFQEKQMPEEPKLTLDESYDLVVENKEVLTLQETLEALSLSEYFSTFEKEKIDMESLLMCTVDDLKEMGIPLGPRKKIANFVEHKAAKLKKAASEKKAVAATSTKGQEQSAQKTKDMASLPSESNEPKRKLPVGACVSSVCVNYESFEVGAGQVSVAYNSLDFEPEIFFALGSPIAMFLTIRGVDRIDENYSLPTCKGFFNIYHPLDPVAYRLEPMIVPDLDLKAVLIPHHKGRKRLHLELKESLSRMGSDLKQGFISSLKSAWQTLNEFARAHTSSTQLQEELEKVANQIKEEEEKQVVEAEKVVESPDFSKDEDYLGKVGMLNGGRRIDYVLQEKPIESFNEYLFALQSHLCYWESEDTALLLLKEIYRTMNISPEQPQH
Target,log2 fold change [1],log2 fold change [2],log2 fold change [3],log2 fold change [4],log2 fold change [5],log2 fold change [6],log2 fold change [7],log2 fold change [8],log2 fold change [9],log2 fold change [10],log2 fold change [11],log2 fold change [12],log2 fold change [13],log2 fold change [14],log2 fold change [15],log2 fold change [16],log2 fold change [17],log2 fold change [18],log2 fold change [19],log2 fold change [20]
RPS19 (UniProt P39019),-0.024,0.001,0.178,0.089,0.07,0.167,0.136,0.064,0.028,-0.004,0,0.102,-0.015,0.113,-0.114,-0.024,-0.049,-0.12,0.059,-0.137
REL (UniProt Q04864),-0.028,-0.049,-0.059,0.008,0.052,-0.12,0.089,-0.013,-0.046,-0.016,-0.006,0.051,0.004,0.033,0.068,0.062,0.148,-0.086,-0.031,-0.243
RAB5C isoform 2 (UniProt P51148),0.08,-0.011,0.011,0.013,-0.013,-0.011,-0.02,0.003,-0.039,0.017,-0.002,-0.053,-0.015,-0.055,-0.095,0.015,0.013,0.038,-0.027,-0.017
RPS4X (UniProt P62701),-0.164,-0.017,0.247,0.123,0.063,0.302,0.185,0.089,0.08,0.014,-0.059,0.314,-0.001,0.148,-0.099,-0.038,-0.048,-0.222,0.102,-0.155
RSPRY1 (UniProt Q96DX4),-0.073,-0.01,0.001,0.009,-0.037,0.013,0.118,0.126,0.04,0.009,-0.065,0.01,-0.01,-0.061,-0.051,-0.006,0.048,0.031,0.046,0.054
SEC16A isoform 5 (UniProt O15027),-0.08,-0.049,0.028,0.052,-0.085,-0.016,0.22,0.09,0.119,-0.018,0.079,0.037,-0.01,-0.021,0,0.007,0.046,-0.148,0.017,-0.003
RABGGTA (UniProt Q92696),0.013,0.102,-0.079,-0.044,-0.034,-0.034,-0.015,0.001,0.004,-0.024,0.019,-0.013,0.022,-0.019,0.016,-0.007,0.041,0.017,0.002,0.067
SCD (UniProt O00767),0.066,0.036,0.049,-0.234,0.024,0.025,-0.006,-0.164,0.04,0.045,-0.458 (active),-0.074,-0.024,-0.001,0.014,-0.054,0.019,0.048,-0.017,-0.053
RBM26 isoform 2 (UniProt Q5T8P6),-0.01,-0.193,-0.226,0.094,-0.074,-0.489 (active),-0.039,0.025,0.03,-0.032,0.086,-0.071,0.03,-0.025,0.093,-0.045,0.064,0.009,0.034,0.059
RPA3 (UniProt P35244),0.015,-0.014,-0.04,0.022,0.181,-0.054,-0.048,0.015,0.06,0.014,0.054,-0.038,0.056,-0.064,0.073,-0.05,-0.01,-0.048,0.04,0.046
SEC23IP (UniProt Q9Y6Y8),-0.097,-0.048,-0.157,0.043,-0.092,-0.156,-0.019,-0.045,0.058,0.025,-0.006,0,-0.002,0.016,0,-0.065,0.009,-0.096,0.035,-0.006
ROCK1 (UniProt Q13464),-0.006,-0.056,-0.052,-0.009,-0.016,-0.023,0.021,0.122,0.031,-0.015,0.037,-0.028,0.003,-0.005,0.067,0.246 (active),-0.012,-0.005,0.012,-0.012
